The nature of this experiment: viability loss in A549 lung cells – cell-based, ATP luminescence, cherry-pick, set 2, cytotoxicity control, dose response (AID 1053124). The settings on record: ATP luminescence (CellTiter-Glo), 72 h; series mostly up to 26 µM. For orientation: ATP-based viability assays read luminescence as a measure of living cells.

SMILES strings stand for the structures. Measured potencies and affinities stand elsewhere. The source made the active and inactive calls.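 The calls were made as follows: active = cell killing whose fitted half-effect concentration is at most twice the top valid dose tested; inconclusive = flat curve with 30 to 70% killing, or a poor fit; inactive = effect in the rising direction, plus the rest.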

Turning to `S=C(NCC1CCCO1)N1CCN(Cc2ccccc2Cl)CC1` (stereo not given), the molecule was classed as inactive. With `COc1ccc(C2CC(c3cccs3)=NN2c2nc(C)c(C(C)=O)s2)cc1OC` (stereo not given), the result was inactive. As for `CN1c2ccc(Cl)cc2C(=O)NC1C1CC=CCC1` (stereo not given), the outcome was inactive. For `CCc1cccc(OC2OC(CO)C(O)C(O)C2NC(C)=O)c1` (stereo not given), the molecule was classed as inactive. For `Cc1cccn2c(=O)c(/C=C(\C#N)C(N)=O)c(Oc3ccccc3)nc12`, the molecule was classed as inactive. As for `CCCN1CCN(C(=O)c2ccc(CS(=O)c3ccc(Br)cc3)o2)CC1` (stereo not given), the molecule was called inactive. On to `CC(=O)c1cc2ccc(O)cc2oc1=O`, for which the result was inactive. As for `O=C(O)c1ccc(N2N=C(c3ccccc3)CC2c2ccccc2)cc1` (stereo not given), the outcome was inactive.

`CCOC(=O)C(NC(=O)c1ccccc1)(OCC1(CC)COC1)C(F)(F)F` (stereo not given): the molecule was classed as inactive. Regarding `O=C(O)[C@@H]1CCCN1S(=O)(=O)c1cccc(S(=O)(=O)N2CCC[C@H]2C(=O)O)c1`, the call was inactive. With `CC(=O)OC[C@@H]1CN(Cc2ccccc2)C[C@H](n2cnc3c(N(C)C(C)C)ncnc32)O1`, the outcome was inactive. With `CCc1ccccc1S(=O)(=O)Cc1ccc(C(=O)N2CCN(c3ccccc3OC)CC2)o1`, the molecule was classed as inactive.

For the molecule `CCN(CC)Cc1c(O)c(Cl)cc2c(C)cc(=O)oc12`, the call was inactive. On to `CCOC(=O)C1=CN(CC2CCCO2)C=C(C(=O)OCC)C1c1ccccc1C(F)(F)F` (stereo not given), for which the outcome was inactive. On to `COCCN1C=C(C(=O)OC)C(c2ccc(Cl)cc2)C(C(=O)OC)=C1`, for which the molecule was classed as inactive. As for `COc1ccccc1C1C2=C(CC(C)(C)CC2=O)N(CC(=O)O)C2=C1C(=O)CC(C)(C)C2`, the molecule was classed as inactive.

Turning to `CSC1=NSC2=NC(=O)/C(=C/c3coc4ccc(O)cc4c3=O)C(=N)N12`, the outcome was inactive. As to `CC(=O)NNc1cc(N2CCOCC2)nc(N2CCOCC2)n1`, the molecule was classed as inactive. For the molecule `Cc1cccn2c(=O)c3cc(C(=O)NC(C)c4ccccc4)c(=N)n(CCCn4ccnc4)c3nc12` (stereo not given), the molecule was classed as inactive. As to `COc1ccc(Cn2nnnc2C(CC(C)C)N2CCC(C(N)=O)CC2)cc1` (stereo not given), the outcome was inactive. For the molecule `CCN(CC)c1ccc2cc(C(N)=O)c(=O)oc2c1`, the molecule was classed as inactive.

For `COc1ccc(S(=O)(=O)N2CCCC2CNC(=O)C(=O)NC2CCCC2)cc1` (stereo not given), the molecule was called inactive.

On to `CCOc1ccccc1N=c1oc2cc(O)ccc2cc1C(=O)NCC1CCCO1` (stereo not given), for which the molecule was classed as inactive. Consider `Cc1cccn2c(=O)c3cc(C#N)c(=NC(=O)c4cccs4)n(CC(C)C)c3nc12`, for which the outcome was inactive. For `CC1CCN(C(=O)COc2cccc3c2CCN(Cc2ccccc2)C3=O)CC1`, the outcome was inactive. For `O=c1c2ccccc2n(CC(O)CN2CCCCC2)c2ccccc12` (stereo not given), the outcome was inactive.

Consider `O=C(C1=NN(c2ccccc2)C2C(=O)N(c3ccccc3)C(=O)C12)c1ccccc1` (stereo not given), for which the molecule was called inactive. Consider `CCC(Sc1nc(N)c(NC(=O)c2ccc(OC)cc2)c(=O)[nH]1)C(=O)O` (stereo not given), for which the outcome was inactive. `COC(=O)C1=CN(CC2CCCO2)C=C(C(=O)OC)C1c1cccc(O)c1` (stereo not given): the outcome was inactive. As to `CNC(=O)c1ccc(NC(=O)c2cccc(C(F)(F)F)c2)cc1`, the result was inactive.

For the molecule `Cn1cc(C(c2ccccc2OCC(=O)O)c2cn(C)c3ccccc23)c2ccccc21`, the molecule was classed as inactive. As to `CC(C)CCn1c(CN2CC(C)OC(C)C2)nc2c1c(=O)n(C)c(=O)n2C` (stereo not given), the outcome was inactive. `CCN(CC)CCN1C2=C(C(=O)CC(C)(C)C2)C(c2cccc(F)c2)C2=C1CC(C)(C)CC2=O`: the molecule was classed as inactive.

Turning to `Cc1cccn2c(=O)c3cc(C(N)=S)c(=N)n(CCCN4CCOCC4)c3nc12`, the outcome was inactive.

As for `N=c1c(C(=O)NCC2CCCO2)cc2c(=O)n3ccccc3nc2n1Cc1ccc(Cl)cc1` (stereo not given), the molecule was called inactive.

In the case of `CCc1nc(SCC(=O)c2ccccc2)c2ccccc2n1`, the molecule was classed as inactive. Then `CCOCCCNc1nc2nc3ccc(C)cn3c(=O)c2cc1C(=O)NCC1CCCO1` (stereo not given), with “inactive”; and `COc1cc(C(c2c(C(=O)O)[nH]c3ccccc23)c2c(C(=O)O)[nH]c3ccccc23)ccc1OCc1ccccc1`, with “inactive”. For `O=C(O)c1cccc(NC(=O)c2cn(-c3ccccc3)nc2-c2cccc(Br)c2)c1`, the result was inactive. On to `COc1ccc(C2C3=C(CCCC3=O)N(CC(=O)O)C3=C2C(=O)CCC3)cc1`, for which the call was inactive.

The values are drawn from PubChem BioAssay AID1053124 (Broad Institute, 2014).
